PubChem BioAssay (NCATS)
Inconclusive results are not listed. The source made the active and inactive calls. Unless noted, calls come from the whole dose curve; as a rule, active = well fitted curve in the direction sought with a large enough effect; inconclusive = small, poorly fitted or top-dose-only effect, or another doubt; inactive = no such curve, though single readings can be large; an effect the other way counts as inactive or inconclusive.

Experiments:
[1] = qHTS for Inhibitors of Plasmodium falciparum (DD2) proliferation (AID 504314);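 note: parasite DNA measured by SYBR Green fluorescence after red cell lysis; plate controls were DMSO vehicle for no effect and artemisinin wells for full effect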
Outline: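 Quantitative HTS growth inhibition: SYBR Green I binding to parasite DNA after 72 h drug exposure of infected erythrocytes (0.3% parasitemia, 2.5% hematocrit). Signals normalized per plate to inhibitor and vehicle wells.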

[2] = qHTS for Inhibitors of Plasmodium falciparum (GB4) proliferation (AID 504315);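 note: 0% = DMSO vehicle and -100% = 0.29 µM artemisinin control; nearly all actives have a fitted effect of over 50% in size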
Outline: (§1)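 Erythrocytes infected with P. falciparum line (0.3% parasitemia, 2.5% hematocrit final) incubated with compounds 72 h at 37 °C, 5% CO2; SYBR Green lysis buffer added, fluorescence read next day. Normalized to 0.29 uM artemisinin and DMSO.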

[3] = qHTS for Inhibitors of Plasmodium falciparum (HB3) proliferation (AID 504318);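 note: 0% = DMSO vehicle and -100% = artemisinin control; nearly all actives have a fitted effect of over 60% in size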
Outline: as §1

[4] = qHTS for Inhibitors of Plasmodium falciparum (CP250) proliferation (AID 504320);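 note: plate controls were DMSO vehicle for no effect and 0.29 µM artemisinin control for full effect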
Outline: as §1

[5] = molecular target: Atrial natriuretic peptide receptor 1 (Homo sapiens) (UniProt P16066); experiment: Natriuretic polypeptide receptor (hNpr1) antagonism - Pilot CMLD screen (AID 1347052; calls by dose curve;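 note: HEK293 cells with hNpr1 stimulated by hNppA peptide at 0.1 nM; cGMP level read as GloSensor luciferase luminescence after agonist stimulation; series mostly up to about 9.2 µM; % is set by controls: 0 for no effect and ±100 for the full control effect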)
Sequence of Atrial natriuretic peptide receptor 1 (Homo sapiens) (P16066 whole entry, looked up): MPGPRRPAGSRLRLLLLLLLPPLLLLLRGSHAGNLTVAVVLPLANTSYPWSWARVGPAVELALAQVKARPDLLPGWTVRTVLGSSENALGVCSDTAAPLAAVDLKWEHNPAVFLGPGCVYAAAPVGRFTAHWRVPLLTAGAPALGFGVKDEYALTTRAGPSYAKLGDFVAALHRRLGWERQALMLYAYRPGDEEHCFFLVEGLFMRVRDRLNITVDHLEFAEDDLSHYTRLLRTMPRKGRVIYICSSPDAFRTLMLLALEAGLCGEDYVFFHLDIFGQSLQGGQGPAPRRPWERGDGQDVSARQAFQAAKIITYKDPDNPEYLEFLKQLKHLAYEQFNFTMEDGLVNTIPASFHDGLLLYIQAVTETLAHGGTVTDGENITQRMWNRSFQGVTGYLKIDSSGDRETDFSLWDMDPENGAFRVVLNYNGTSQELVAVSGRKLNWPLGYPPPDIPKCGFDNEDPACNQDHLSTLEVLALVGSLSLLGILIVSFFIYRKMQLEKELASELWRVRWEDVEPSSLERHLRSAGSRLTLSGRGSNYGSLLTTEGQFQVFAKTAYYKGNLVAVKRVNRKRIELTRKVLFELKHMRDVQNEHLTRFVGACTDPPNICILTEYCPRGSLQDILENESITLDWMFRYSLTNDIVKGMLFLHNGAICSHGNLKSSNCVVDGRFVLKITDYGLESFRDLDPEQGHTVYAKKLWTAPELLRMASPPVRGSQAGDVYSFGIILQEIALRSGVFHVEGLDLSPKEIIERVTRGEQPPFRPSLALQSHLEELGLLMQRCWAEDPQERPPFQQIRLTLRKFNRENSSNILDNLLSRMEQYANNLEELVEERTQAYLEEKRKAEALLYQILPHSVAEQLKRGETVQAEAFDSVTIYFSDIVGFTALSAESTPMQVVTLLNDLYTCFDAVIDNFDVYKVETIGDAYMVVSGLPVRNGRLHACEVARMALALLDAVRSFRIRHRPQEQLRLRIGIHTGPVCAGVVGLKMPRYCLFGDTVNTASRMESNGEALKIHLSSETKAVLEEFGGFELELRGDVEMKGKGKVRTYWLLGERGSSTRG

[6] = molecular target: Cytochrome P450 2C9 (Homo sapiens) (UniProt P11712); experiment: qHTS Assay for Inhibitors and Substrates of Cytochrome P450 2C9 (AID 883); note: % is set by controls: 0 for no effect and ±100 for the full control effect; nearly all actives have a fitted effect of over 60% in size
Sequence of Cytochrome P450 2C9 (Homo sapiens) (P11712 whole entry, looked up): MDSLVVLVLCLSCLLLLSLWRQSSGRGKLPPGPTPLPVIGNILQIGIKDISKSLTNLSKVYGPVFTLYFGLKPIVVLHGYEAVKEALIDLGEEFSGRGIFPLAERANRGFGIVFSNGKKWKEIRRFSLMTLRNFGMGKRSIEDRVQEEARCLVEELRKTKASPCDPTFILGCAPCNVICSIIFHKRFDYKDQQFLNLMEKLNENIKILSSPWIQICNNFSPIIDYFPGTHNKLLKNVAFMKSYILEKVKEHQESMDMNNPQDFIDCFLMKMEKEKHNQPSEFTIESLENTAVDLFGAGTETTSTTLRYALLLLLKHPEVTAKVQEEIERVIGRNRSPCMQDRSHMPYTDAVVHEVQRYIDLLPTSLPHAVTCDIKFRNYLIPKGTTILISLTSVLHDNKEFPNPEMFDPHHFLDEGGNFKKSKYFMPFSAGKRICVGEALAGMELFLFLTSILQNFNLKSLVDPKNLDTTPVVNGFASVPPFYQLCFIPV
Outline: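 Luminescent read-out of deoxyluciferin hydroxylation, normalized to 57uM sulphaphenazole (AC100). Reaction: 10nM enzyme, 100uM Luciferin-H (equal to KM), 25mM KPO4, 10 min compound preincubation, then 60 min with NADPH regeneration, both at 37C.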

[7] = molecular target: Cytochrome P450 3A4 (Homo sapiens) (UniProt P08684); experiment: qHTS Assay for Inhibitors and Substrates of Cytochrome P450 3A4 (AID 884); note: series mostly up to about 57 µM; % is set by controls: 0 for no effect and ±100 for the full control effect; nearly all actives have a fitted effect of over 50% in size
Sequence of Cytochrome P450 3A4 (Homo sapiens) (P08684 whole entry, looked up): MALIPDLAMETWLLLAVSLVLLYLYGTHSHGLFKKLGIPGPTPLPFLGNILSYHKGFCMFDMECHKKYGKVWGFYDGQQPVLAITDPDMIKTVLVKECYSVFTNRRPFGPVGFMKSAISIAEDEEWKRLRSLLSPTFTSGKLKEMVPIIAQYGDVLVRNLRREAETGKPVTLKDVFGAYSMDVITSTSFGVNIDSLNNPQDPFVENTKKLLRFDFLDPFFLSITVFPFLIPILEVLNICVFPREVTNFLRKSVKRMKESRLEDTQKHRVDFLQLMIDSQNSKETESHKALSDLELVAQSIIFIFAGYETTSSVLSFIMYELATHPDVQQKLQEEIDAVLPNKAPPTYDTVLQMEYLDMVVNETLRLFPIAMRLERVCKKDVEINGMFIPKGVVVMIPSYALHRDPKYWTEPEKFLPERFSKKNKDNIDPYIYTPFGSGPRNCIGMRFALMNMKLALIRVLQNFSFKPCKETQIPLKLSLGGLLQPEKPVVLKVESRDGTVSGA
Outline: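 20 nM human CYP3A4 with 25 uM Luciferin-PPXE (at KM) in 200 mM KPO4, preincubated 10 min with compound; NADPH regeneration started a 60 min RT reaction. Luciferin detected by luminescence, normalized to 57 uM ketoconazole as full inhibition.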

[8] = molecular target: Cytochrome P450 2D6 (Homo sapiens) (UniProt P10635); experiment: qHTS Assay for Inhibitors and Substrates of Cytochrome P450 2D6 (AID 891);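 note: luciferin methyl ether substrate demethylated by CYP2D6 with NADPH regeneration; % is set by controls: 0 for no effect and ±100 for the full control effect; nearly all actives have a fitted effect of over 60% in size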
Sequence of Cytochrome P450 2D6 (Homo sapiens) (P10635 whole entry, looked up): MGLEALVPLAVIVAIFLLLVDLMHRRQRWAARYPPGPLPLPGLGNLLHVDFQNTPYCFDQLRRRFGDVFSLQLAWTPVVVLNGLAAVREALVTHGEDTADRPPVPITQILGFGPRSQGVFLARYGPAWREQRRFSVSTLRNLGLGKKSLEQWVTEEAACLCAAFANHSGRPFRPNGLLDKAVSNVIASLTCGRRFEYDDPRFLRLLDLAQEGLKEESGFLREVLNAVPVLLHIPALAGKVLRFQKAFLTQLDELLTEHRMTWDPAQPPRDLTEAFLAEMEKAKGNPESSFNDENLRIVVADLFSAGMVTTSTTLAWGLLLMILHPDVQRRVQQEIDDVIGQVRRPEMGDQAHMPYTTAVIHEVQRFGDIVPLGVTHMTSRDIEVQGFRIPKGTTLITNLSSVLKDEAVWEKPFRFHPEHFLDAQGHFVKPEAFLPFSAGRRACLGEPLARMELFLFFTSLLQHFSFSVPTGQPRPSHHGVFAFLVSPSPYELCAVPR
Outline: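 Human CYP2D6 (5 nM) with 30 uM Luciferin-ME EGE (at Km) in 100 mM KPO4, compound preincubated 10 min, then NADPH regeneration system for 60 min at room temperature. Luciferin read by luminescence; normalized to 1.43 uM quinidine.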

[9] = molecular target: Cytochrome P450 2C19 (Homo sapiens) (UniProt P33261); experiment: qHTS Assay for Inhibitors and Substrates of Cytochrome P450 2C19 (AID 899); note: % is set by controls: 0 for no effect and ±100 for the full control effect; nearly all actives have a fitted effect of over 60% in size
Sequence of Cytochrome P450 2C19 (Homo sapiens) (P33261 whole entry, looked up): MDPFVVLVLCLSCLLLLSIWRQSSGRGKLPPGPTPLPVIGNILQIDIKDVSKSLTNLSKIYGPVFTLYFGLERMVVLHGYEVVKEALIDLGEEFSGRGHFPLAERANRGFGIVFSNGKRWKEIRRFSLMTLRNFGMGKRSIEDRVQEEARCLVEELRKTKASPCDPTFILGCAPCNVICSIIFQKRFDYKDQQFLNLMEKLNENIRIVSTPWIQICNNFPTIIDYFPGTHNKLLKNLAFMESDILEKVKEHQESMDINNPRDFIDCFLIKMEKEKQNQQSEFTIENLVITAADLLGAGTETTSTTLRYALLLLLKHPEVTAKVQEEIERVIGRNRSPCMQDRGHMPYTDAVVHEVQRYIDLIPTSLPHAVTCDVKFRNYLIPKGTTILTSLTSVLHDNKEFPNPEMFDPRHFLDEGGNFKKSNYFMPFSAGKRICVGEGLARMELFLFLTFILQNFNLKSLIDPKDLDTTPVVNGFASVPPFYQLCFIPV
Outline: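 Luminescence readout of luciferin formed from 10uM Luciferin-H EGE (KM level) by 5 nM CYP2C19 in 50mM KPO4. 60 min NADPH-driven reaction at 37C after 10 min compound preincubation; data scaled to 57uM ketoconazole inhibition.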

[10] = molecular target: Cytochrome P450 3A4 (Homo sapiens) (UniProt P08684); experiment: qHTS Assay for Activators of Cytochrome P450 3A4 (AID 885); note: nearly all actives have a fitted effect of over 65% in size
Outline: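 Steps: enzyme/substrate mix dispensed; compound added, 10 min RT; NADPH regeneration solution added, 60 min RT; luciferin detection buffer stops reaction; 20 min later luminescence measured.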

[11] = qHTS for Inhibitors of Plasmodium falciparum (7G8) proliferation (AID 504316);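 note: series mostly up to about 6.7 µM; 0% = DMSO vehicle and -100% = 0.29 µM artemisinin full kill; nearly all actives have a fitted effect of over 65% in size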
Outline: as §1

COCCN1C(=O)NC(c2cccc(F)c2)C(C(C)=O)=C1C (stereo unspecified)
inactive: Potency [1] | Potency [2] | Potency [3] | Potency [4] | Potency [5]

CCOC(=O)N1C2=NC(C(=O)OC)=C(C(=O)OC)[C@@H]3N(C)c4ccccc4[C@]23C[C@H]1C(=O)OC
inactive: Potency [1] | Potency [2] | Potency [3] | Potency [4] | Potency [5]

C=CCN1C(=O)[C@@]2(CC(C)=C[C@@H](COc3ccccc3)O2)c2ccccc21
inactive: Potency [1] | Potency [2] | Potency [3] | Potency [4] | Potency [5]

COC(=O)CC=C[C@@H](C)[C@@H](C=NO[C@H](C)CN1CCCc2nc(C)c(C)cc21)N[S+](=O)([O-])c1ccc(C)cc1
inactive: Potency [1] | Potency [2] | Potency [3] | Potency [4] | Potency [5]

COC(=O)C1=NOC2(C=C(Br)C(OC)=C(Br)C2=O)C1 (stereo unspecified)
inactive: activity change, negative = inhibition [6] -4.18% [at 11.4 µM] | activity change, negative = inhibition [7] -15.6% [at 11.4 µM] | activity change, negative = inhibition [8] -8.27% [at 11.4 µM] | activity, negative = inhibition [9] -27.3% [at 11.4 µM]

COC(=O)C(C(C)=O)C(=O)C(Cc1ccccc1)NC(=O)OCc1ccccc1 (stereo unspecified)
inactive: activity change, negative = inhibition [6] 2.74% [at 11.4 µM] | activity change, negative = inhibition [7] -19.6% [at 11.4 µM] | activity, negative = inhibition [9] -11.9% [at 11.4 µM]

Cc1ccc2[nH]c3nc(CCCn4ccnc4-c4ccccc4)nnc3c2c1
inactive: activity change, positive = activation [10] -50.4% [at 11.4 µM]

CCOC(=O)CN1C(=O)NC(c2ccccc2)C(C(C)=O)=C1C (stereo unspecified)
inactive: Potency [1] | Potency [11] | Potency [3] | Potency [4] | Potency [5]

CC(=O)OC[C@H]1O[C@H](CC=NO[C@H](C)c2cn([C@H](CO)Cc3ccccc3)nn2)C=C[C@@H]1OC(C)=O
inactive: Potency [1] | Potency [11] | Potency [3] | Potency [4] | Potency [5]

COCCN1C=C2C(=O)C(C)(OC(=O)C3CCCC3)C(=O)C(c3ccccc3)=C2C=C1CCCC(=O)OC (stereo unspecified)
inactive: Potency [1] | Potency [11] | Potency [3] | Potency [4] | Potency [5]

CCN1C(=O)[C@@H]2[C@H]3[C@H](O)[C@H](O)CC(=NOC[C@@H](O)[C@H]4O[C@@H]5OC(C)(C)O[C@H]5[C@@H]4O)[C@@H]3CC[C@H]2C1=O
inactive: Potency [1] | Potency [11] | Potency [3] | Potency [4] | Potency [5]

CC(C)(C)Nc1oc(-c2ccccc2)nc1-c1ccccc1F
inactive: Potency [1] | Potency [11] | Potency [3] | Potency [4] | Potency [5]

COc1ccc(C(O)C2=CCCC2=O)cc1 (stereo unspecified)
inactive: Potency [1] | Potency [11] | Potency [3] | Potency [5]

CC(C)(C)Nc1oc(-c2ccccc2)nc1-c1ccc(C(F)(F)F)cc1
inactive: Potency [1] | Potency [11] | Potency [3] | Potency [5]

CCC=CCCC(OC(=O)c1ccc(Br)cc1)C1=CCCCC1=O (stereo unspecified)
inactive: Potency [1] | Potency [11] | Potency [3] | Potency [4] | Potency [5]
